Results: PubChem BioAssay
For some assays here: Potency and affinity values are given separately. Activity calls are given as the source filed them. Unless noted, cut-off not given; nearly all actives show IC50 up to about 0.91 µM.

What follows are compounds tested against Protein kinase 7 (PK7), Plasmodium falciparum 3D7 (PF3D7_0213400) (UniProt Q7YTF7) (assay: inhibition of Plasmodium PK7 catalytic activity – biochemical, TCAMS antimalarial set, Kinase-Glo luminescence (AID 1159587; call rule not given here)). Conditions: recombinant PfPK7, Kinase-Glo ATP depletion luminescence.
Protein kinase 7 (PK7), Plasmodium falciparum 3D7 (PF3D7_0213400), sequence (Q7YTF7 1-343): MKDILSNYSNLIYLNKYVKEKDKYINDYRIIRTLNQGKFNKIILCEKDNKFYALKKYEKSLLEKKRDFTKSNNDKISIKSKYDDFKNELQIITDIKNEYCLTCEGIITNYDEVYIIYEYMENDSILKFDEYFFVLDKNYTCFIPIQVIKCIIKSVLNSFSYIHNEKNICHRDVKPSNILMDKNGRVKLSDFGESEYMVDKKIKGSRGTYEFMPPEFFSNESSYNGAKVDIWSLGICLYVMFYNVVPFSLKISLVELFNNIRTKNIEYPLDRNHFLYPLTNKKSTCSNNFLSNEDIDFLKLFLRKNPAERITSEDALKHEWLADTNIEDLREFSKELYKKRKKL

outcome, inactive:
COc1ccc(C(=O)NC2CCN(c3ccnc4cc(Cl)ccc34)C2)cc1 (stereo not given)
CC(C)(C)NCc1cc(Nc2ccnc3cc(Cl)ccc23)ccc1F
O=C(NC1CCC(CCN2Cc3ccc(Br)cc3C2)CC1)c1cccc(-c2cccnc2)c1 (stereo not given)
CC(C)Nc1nc(NCCc2cnc[nH]2)nc(NCc2ccc(Cl)c(Cl)c2)n1
N#Cc1ccc(N(CCNS(=O)(=O)c2cc(Br)c(Cl)s2)Cc2ccccc2C(F)(F)F)cc1C(F)(F)F
COCCCNc1sc(S(=O)(=O)c2ccccc2)nc1S(=O)(=O)c1ccc(C)cc1
O=C(/C=C/c1ccc(Cl)cc1)NCCCCCN1CCC(C(=O)Nc2ccc(Cl)cc2)CC1
O=C(NCCCNc1nc2ccccc2[nH]1)c1cccc(OC(F)(F)F)c1
NC(=O)c1cccc(CNCc2ccc(-c3cccc(-c4nc5ccccc5[nH]4)c3)cc2)c1
C[C@@H]1CN(c2ncc(-c3ccc(CNC4Cc5ccccc5C4)cc3)cn2)C[C@H](C)N1
Oc1ccc(-c2ccccc2)cc1CN1CCCCCC1
Cc1cccc(Cn2c(C(N)=O)nn(-c3ccc([N+](=O)[O-])cc3C#N)c2=S)c1
O=C(Nc1ccncc1)c1cc(C(=O)Nc2ccncc2)cc([N+](=O)[O-])c1
CC(C)(C)C(Cn1ccnc1)NCc1cn[nH]c1-c1ccc(-c2ccccc2)cc1 (stereo not given)
COc1cc(CNC[C@@H](O)[C@H](Cc2ccccc2)NC(=O)c2cc(C3CCCC3)cc(N3CCCS3(=O)=O)c2)cc(OC)c1
Cc1ccccc1Nc1nc(Nc2ccccc2)c2ccccc2n1
CCCc1cn2c3c(cc(C(=O)N[C@@H](Cc4ccccc4)[C@H](O)CNC4CCOCC4)cc13)N(C)S(=O)(=O)CC2
COc1ccc(CNC(=O)NC2CCN(c3ccnc(Nc4ccc(F)cc4)n3)CC2)cc1
CC(C)COc1ccc(Cl)cc1Cc1ccc(-c2nc3ccc(C(F)(F)F)cc3[nH]2)o1
O=C(/C=C/c1c[nH]c2ccccc12)NCCCCCN1CCC(c2c[nH]c3ccccc23)CC1
Cc1noc(C)c1-c1ccc2c(Nc3ccccc3C(C)(C)C)c(C(=O)NCc3ccc(C(F)(F)F)cc3)cnc2c1
CN(C)C(=O)O[C@@H]1CN[C@H](C#Cc2cc3ncnc(Nc4ccc5c(cnn5Cc5cccc(F)c5)c4)c3s2)C1
CCOC(=O)c1cc(C(=O)NCCCCN2CCC(c3ccc(CC)cc3OCC)CC2)ccc1-c1ccc(C(F)(F)F)cc1
Cc1cc(Nc2ccnc(-c3ccc(Cl)cc3)n2)ccn1
Cc1ccc(Nc2nc(N)c3ccccc3n2)cc1
O=C(N[C@H]1CCN(Cc2ccc(OCCN3CCCC3)c(Cl)c2)C1)c1ccc(Cl)c(Cl)c1
CC(Cc1ccc(NC(=O)COc2ccc(CC(C)NCCc3cccc(Cl)c3)cc2)cc1)NCCc1cccc(Cl)c1 (stereo not given)
O=C(Nc1ccc(-c2ccc(-c3nc4ccccc4[nH]3)s2)cc1)c1ccncc1
Cc1nc2nc(N)nc(N)c2c(C)c1Cc1cccc(C(N)=O)c1
COc1ccc(-c2ccc(NC(=O)c3ccc(Cl)cc3)cc2)cc1CN1CCNCC1
Oc1ccc(Nc2nc(NCc3ccccc3)c3ccccc3n2)cc1
COc1cc(F)c2ncc(Cl)c(CCN3CCC(NCc4ccc5c(c4)NC(=O)CO5)CC3)c2c1
FC(F)(F)c1ccc2nc(-c3cccc(-c4cccc(CNCC5CCCO5)c4)c3)[nH]c2c1 (stereo not given)
OCCN1CCN(Cc2ccc(-c3cccc(-c4nc5ccc(C(F)(F)F)cc5[nH]4)c3)cc2)CC1
Clc1cnc2ccc3c(c2c1CCN1CCC(NCc2cc4c(cn2)OCCO4)CC1)OCCO3
CC(CCc1ccccc1)NCC(O)c1cccc([N+](=O)[O-])c1 (stereo not given)
CC(CN(C)C)C(=O)Nc1cccc(-c2cccc(-c3nc4ccc(F)cc4[nH]3)c2)c1 (stereo not given)
CC(=O)Nc1cccc(C(=O)Nc2cccc(-c3ccc(-c4nc5ccc(F)cc5[nH]4)s3)c2)c1
COc1ccc(Nc2nccc(N3CCC(NC(=O)C(C)c4ccc(Cl)cc4)CC3)n2)cc1 (stereo not given)
c1ccc(Oc2ccc(Nc3ccnc4cc(-c5cccc(CN6CCOCC6)c5)ccc34)cc2)cc1

The compounds below were run against Calcium-dependent protein kinase 4 (Plasmodium falciparum (isolate 3D7)) (UniProt Q8IBS5) (assay: PfCDPK4 kinase inhibitors, biochemical, TCAMS library (AID 1159588)). Conditions: recombinant PfCDPK4, Kinase-Glo ATP depletion luminescence.
Calcium-dependent protein kinase 4 (Plasmodium falciparum (isolate 3D7)), sequence (Q8IBS5 whole entry, looked up): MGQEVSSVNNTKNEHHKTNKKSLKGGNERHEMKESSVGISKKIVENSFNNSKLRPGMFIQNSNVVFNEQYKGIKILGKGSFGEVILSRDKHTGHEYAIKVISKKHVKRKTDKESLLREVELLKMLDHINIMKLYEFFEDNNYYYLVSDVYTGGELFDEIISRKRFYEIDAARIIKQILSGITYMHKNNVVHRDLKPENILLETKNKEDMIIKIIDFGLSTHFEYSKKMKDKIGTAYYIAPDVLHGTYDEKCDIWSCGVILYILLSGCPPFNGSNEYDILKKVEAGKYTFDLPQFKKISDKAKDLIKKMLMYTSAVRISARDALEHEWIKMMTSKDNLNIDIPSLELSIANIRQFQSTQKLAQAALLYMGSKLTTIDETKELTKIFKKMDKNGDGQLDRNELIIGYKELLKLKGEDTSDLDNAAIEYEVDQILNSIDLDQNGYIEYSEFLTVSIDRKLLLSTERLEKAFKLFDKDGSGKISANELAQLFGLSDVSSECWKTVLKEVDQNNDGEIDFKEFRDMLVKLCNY

outcome, inactive:
COc1ccc(C(=O)NC2CCN(c3ccnc4cc(Cl)ccc34)C2)cc1 (stereo not given)
CC(C)(C)NCc1cc(Nc2ccnc3cc(Cl)ccc23)ccc1F
O=C(NC1CCC(CCN2Cc3ccc(Br)cc3C2)CC1)c1cccc(-c2cccnc2)c1 (stereo not given)
CC(C)Nc1nc(NCCc2cnc[nH]2)nc(NCc2ccc(Cl)c(Cl)c2)n1
N#Cc1ccc(N(CCNS(=O)(=O)c2cc(Br)c(Cl)s2)Cc2ccccc2C(F)(F)F)cc1C(F)(F)F
COCCCNc1sc(S(=O)(=O)c2ccccc2)nc1S(=O)(=O)c1ccc(C)cc1
O=C(/C=C/c1ccc(Cl)cc1)NCCCCCN1CCC(C(=O)Nc2ccc(Cl)cc2)CC1
O=C(NCCCNc1nc2ccccc2[nH]1)c1cccc(OC(F)(F)F)c1
NC(=O)c1cccc(CNCc2ccc(-c3cccc(-c4nc5ccccc5[nH]4)c3)cc2)c1
C[C@@H]1CN(c2ncc(-c3ccc(CNC4Cc5ccccc5C4)cc3)cn2)C[C@H](C)N1
Oc1ccc(-c2ccccc2)cc1CN1CCCCCC1
Cc1cccc(Cn2c(C(N)=O)nn(-c3ccc([N+](=O)[O-])cc3C#N)c2=S)c1
O=C(Nc1ccncc1)c1cc(C(=O)Nc2ccncc2)cc([N+](=O)[O-])c1
CC(C)(C)C(Cn1ccnc1)NCc1cn[nH]c1-c1ccc(-c2ccccc2)cc1 (stereo not given)
COc1cc(CNC[C@@H](O)[C@H](Cc2ccccc2)NC(=O)c2cc(C3CCCC3)cc(N3CCCS3(=O)=O)c2)cc(OC)c1
Cc1ccccc1Nc1nc(Nc2ccccc2)c2ccccc2n1
CCCc1cn2c3c(cc(C(=O)N[C@@H](Cc4ccccc4)[C@H](O)CNC4CCOCC4)cc13)N(C)S(=O)(=O)CC2
COc1ccc(CNC(=O)NC2CCN(c3ccnc(Nc4ccc(F)cc4)n3)CC2)cc1
CC(C)COc1ccc(Cl)cc1Cc1ccc(-c2nc3ccc(C(F)(F)F)cc3[nH]2)o1
O=C(/C=C/c1c[nH]c2ccccc12)NCCCCCN1CCC(c2c[nH]c3ccccc23)CC1
Cc1noc(C)c1-c1ccc2c(Nc3ccccc3C(C)(C)C)c(C(=O)NCc3ccc(C(F)(F)F)cc3)cnc2c1
CN(C)C(=O)O[C@@H]1CN[C@H](C#Cc2cc3ncnc(Nc4ccc5c(cnn5Cc5cccc(F)c5)c4)c3s2)C1
CCOC(=O)c1cc(C(=O)NCCCCN2CCC(c3ccc(CC)cc3OCC)CC2)ccc1-c1ccc(C(F)(F)F)cc1
Cc1cc(Nc2ccnc(-c3ccc(Cl)cc3)n2)ccn1
Cc1ccc(Nc2nc(N)c3ccccc3n2)cc1
O=C(N[C@H]1CCN(Cc2ccc(OCCN3CCCC3)c(Cl)c2)C1)c1ccc(Cl)c(Cl)c1
CC(Cc1ccc(NC(=O)COc2ccc(CC(C)NCCc3cccc(Cl)c3)cc2)cc1)NCCc1cccc(Cl)c1 (stereo not given)
O=C(Nc1ccc(-c2ccc(-c3nc4ccccc4[nH]3)s2)cc1)c1ccncc1
Cc1nc2nc(N)nc(N)c2c(C)c1Cc1cccc(C(N)=O)c1
COc1ccc(-c2ccc(NC(=O)c3ccc(Cl)cc3)cc2)cc1CN1CCNCC1
Oc1ccc(Nc2nc(NCc3ccccc3)c3ccccc3n2)cc1
COc1cc(F)c2ncc(Cl)c(CCN3CCC(NCc4ccc5c(c4)NC(=O)CO5)CC3)c2c1
FC(F)(F)c1ccc2nc(-c3cccc(-c4cccc(CNCC5CCCO5)c4)c3)[nH]c2c1 (stereo not given)
OCCN1CCN(Cc2ccc(-c3cccc(-c4nc5ccc(C(F)(F)F)cc5[nH]4)c3)cc2)CC1
Clc1cnc2ccc3c(c2c1CCN1CCC(NCc2cc4c(cn2)OCCO4)CC1)OCCO3
CC(CCc1ccccc1)NCC(O)c1cccc([N+](=O)[O-])c1 (stereo not given)
CC(CN(C)C)C(=O)Nc1cccc(-c2cccc(-c3nc4ccc(F)cc4[nH]3)c2)c1 (stereo not given)
CC(=O)Nc1cccc(C(=O)Nc2cccc(-c3ccc(-c4nc5ccc(F)cc5[nH]4)s3)c2)c1
COc1ccc(Nc2nccc(N3CCC(NC(=O)C(C)c4ccc(Cl)cc4)CC3)n2)cc1 (stereo not given)
c1ccc(Oc2ccc(Nc3ccnc4cc(-c5cccc(CN6CCOCC6)c5)ccc34)cc2)cc1
